Experimental data: PubChem BioAssay AID1159580 (chemical genetic matrix, 2015)
Values joined by “and” are separate entries in the source; they are usually repeats but may differ in a detail not shown here. Equal values may be shown once. The campaign covered roughly 5,500 compounds. About 2,000 (36%) were called active. Not shown: some 18% with an inconclusive outcome. Cut-off read from the data, not from the text of the source: active = normalized growth mostly below about 0.91 (no sharp cut-off); inconclusive = no clear call, values can overlap the other calls; inactive = mostly above about 0.92. The list shows a part of the results.

Experiment: chemical genetic growth profiling, strain panel (AID 1159580);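 note: tested at 20 µM; growth read once vehicle control cultures reached saturation at 30 °C; 1 = growth at the plate median or of vehicle wells; lower values mean less growth of the strain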
Conditions: S. cerevisiae deletion strains, growth OD

Measured: normalized growth

OC1C(O)C(O)C(O)C(O)C1O (stereo not given)
inactive: locus YAL013W, strain DEP1, stronger effect = lower value 0.998 | locus YAL021C, strain ccr4, stronger effect = lower value 0.996 | locus YAL026C, strain drs2, stronger effect = lower value 1 | locus YAL030W, strain snc1, stronger effect = lower value 0.997 | locus YBL061C, strain skt5, stronger effect = lower value 0.998 | locus YBR009C, strain hhf1, stronger effect = lower value 1.01 | locus YBR021W, strain FUR4, stronger effect = lower value 1.08 | locus YBR023C, strain chs3, stronger effect = lower value 0.997 | locus YBR171W, strain sec66, stronger effect = lower value 1 | locus YBR229C, strain ROT2, stronger effect = lower value 0.957 | locus YBR231C, strain swc5, stronger effect = lower value 0.999 | locus YBR279W, strain paf1, stronger effect = lower value 1 | locus YCL011C, strain gbp2, stronger effect = lower value 1.01 | locus YCL016C, strain dcc1, stronger effect = lower value 1.01 | locus YCL029C, strain bik1, stronger effect = lower value 0.981 | locus YCL061C, strain MRC1, stronger effect = lower value 0.996 | locus YCL069W, strain vba3, stronger effect = lower value 0.999 | locus YCR088W, strain abp1, stronger effect = lower value 1 | locus YDL005C, strain med2, stronger effect = lower value 1 | locus YDL035C, strain GPR1, stronger effect = lower value 1 | locus YDL040C, strain nat1, stronger effect = lower value 1 | locus YDL074C, strain BRE1, stronger effect = lower value 0.962 | locus YDL101C, strain DUN1, stronger effect = lower value 0.989 | locus YDL134C, strain PPH21, stronger effect = lower value 0.99 | locus YDL185W, strain tfp1, stronger effect = lower value 0.966 | locus YDL192W, strain arf1, stronger effect = lower value 0.977 | locus YDR001C, strain nth1, stronger effect = lower value 0.998 | locus YDR069C, strain doa4, stronger effect = lower value 0.999 | locus YDR101C, strain arx1, stronger effect = lower value 0.976 | locus YDR137W, strain rgp1, stronger effect = lower value 1 | locus YDR150W, strain NUM1, stronger effect = lower value 0.99 | locus YDR159W, strain sac3, stronger effect = lower value 0.993 | locus YDR162C, strain NBP2, stronger effect = lower value 0.994 | locus YDR195W, strain ref2 0.984 | locus YDR297W, strain sur2, stronger effect = lower value 1 | locus YDR318W, strain mcm21, stronger effect = lower value 0.992 | locus YDR334W, strain swr1, stronger effect = lower value 0.994 | locus YDR335W, strain msn5, stronger effect = lower value 1 | locus YDR388W, stronger effect = lower value 0.989 | locus YDR392W, strain spt3, stronger effect = lower value 0.999 | locus YDR502C, strain sam2, stronger effect = lower value 0.986 | locus YEL003W, strain gim4, stronger effect = lower value 1.01 | locus YEL037C, strain rad23, stronger effect = lower value 1 | locus YEL061C, strain CIN8 (second series), stronger effect = lower value 1 | locus YEL061C, strain CIN8, stronger effect = lower value 0.983 | locus YER015W, strain faa2, stronger effect = lower value 0.993 | locus YER016W, strain bim1, stronger effect = lower value 0.991 | locus YER110C, stronger effect = lower value 0.982 | locus YER111C, strain swi4, stronger effect = lower value 1 | locus YER155C, strain BEM2 (second series), stronger effect = lower value 1.01 | locus YER155C, strain BEM2, stronger effect = lower value 0.999 | locus YER167W, strain BCK2, stronger effect = lower value 0.995 | locus YFR010W, strain ubp6, stronger effect = lower value 1 | locus YGL078C, strain dbp3, stronger effect = lower value 0.973 | locus YGL086W, strain mad1, stronger effect = lower value 0.979 | locus YGL167C, strain pmr1, stronger effect = lower value 1 | locus YGL173C, strain kem1, stronger effect = lower value 1.01 | locus YGL227W, strain vid30, stronger effect = lower value 1.01 | locus YGL240W, strain doc1, stronger effect = lower value 0.989 | locus YGL248W, strain PDE1, stronger effect = lower value 0.969 | locus YGL253W, strain hxk2, stronger effect = lower value 1 | locus YGR135W, strain pre9, stronger effect = lower value 1.02 | locus YGR252W, strain gcn5, stronger effect = lower value 0.924 | locus YHR013C, strain ard1, stronger effect = lower value 1 | locus YHR027C, strain rpn1, stronger effect = lower value 1 | locus YHR030C, strain SLT2, stronger effect = lower value 0.975 and 1 | locus YHR079C, strain IRE1 (second series), stronger effect = lower value 0.99 | locus YHR079C, strain IRE1, stronger effect = lower value 0.973 | locus YHR094C, strain hxt1, stronger effect = lower value 0.996 | locus YHR129C, strain ARP1, stronger effect = lower value 0.993 | locus YHR142W, strain chs7, stronger effect = lower value 1.01 | locus YHR200W, strain rpn10, stronger effect = lower value 0.971 | locus YIL066C, strain RNR3, stronger effect = lower value 0.979 | locus YIL073C, strain SPO22, stronger effect = lower value 0.994 | locus YIL125W, strain kgd1, stronger effect = lower value 0.98 | locus YIR030C, strain dcg1, stronger effect = lower value 0.995 | locus YJL092W, strain hpr5, stronger effect = lower value 1 | locus YJL095W, strain BCK1 (second series), stronger effect = lower value 1 | locus YJL095W, strain BCK1, stronger effect = lower value 0.991 | locus YJL115W, strain asf1, stronger effect = lower value 1 | locus YJL129C, strain trk1, stronger effect = lower value 1.02 | locus YJL134W, strain LCB3, stronger effect = lower value 0.995 | locus YJL154C, strain vps35, stronger effect = lower value 1 | locus YJL164C, strain tpk1, stronger effect = lower value 0.999 | locus YJL166W, strain qcr8, stronger effect = lower value 1.01 | locus YJL168C, strain set2, stronger effect = lower value 0.998 | locus YJL187C, strain SWE1 (second series), stronger effect = lower value 0.97 | locus YJL187C, strain SWE1, stronger effect = lower value 1.01 | locus YJR043C, strain POL32, stronger effect = lower value 0.995 | locus YJR066W, strain TOR1, stronger effect = lower value 0.956
